Results from the supplement of paper PMC4466140.

How the values were obtained:
Assay in all cases: SPOT peptide array binding signal intensity (averaged, normalized) (arbitrary units (background-subtracted, floor 0; scale differs between SH3 domains)); higher = stronger binding of the SH3 domain to the peptide
[1] = target: AgAbp1
Summary of the method: (§1)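 Binding signal refers to normalized, background-subtracted spot intensity averaged over replicates, expressed in arbitrary units that differ between domains. GST-fused SH3 domains from four yeast species were incubated at 10 μg/ml overnight at 4°C on cellulose membranes of synthetic 15-mer peptides with cysteines replaced by serines. Bound protein was detected with anti-GST antibody, an HRP anti-mouse secondary and luminol, and quantified with Genespotter.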

[2] = target: AgBbc1
Summary of the method: as §1

[3] = target: AgBem1-D1
Summary of the method: as §1

[4] = target: AgBzz1-D1
Summary of the method: as §1

[5] = target: AgBzz1-D2
Summary of the method: as §1

[6] = target: AgCyk3
Summary of the method: as §1

[7] = target: AgFus1
Summary of the method: as §1

[8] = target: AgHof1
Summary of the method: as §1

[9] = target: AgHse1
Summary of the method: as §1

[10] = target: AgLsb1
Summary of the method: as §1

[11] = target: AgLsb4
Summary of the method: as §1

[12] = target: AgMyo5
Summary of the method: as §1

[13] = target: AgNbp2
Summary of the method: as §1

[14] = target: AgRvs167
Summary of the method: as §1

[15] = target: AgSho1
Summary of the method: as §1

[16] = target: AgSla1-D1-D2
Summary of the method: as §1

[17] = target: AgSla1-D3
Summary of the method: as §1

[18] = target: CaAbp1-D1
Summary of the method: as §1

[19] = target: CaAbp1-D2
Summary of the method: as §1

[20] = target: CaBbc1
Summary of the method: as §1

[21] = target: CaBem1-D1
Summary of the method: as §1

[22] = target: CaBzz1-D1
Summary of the method: as §1

[23] = target: CaBzz1-D2
Summary of the method: as §1

[24] = target: CaCyk3
Summary of the method: as §1

[25] = target: CaFus1
Summary of the method: as §1

[26] = target: CaHof1
Summary of the method: as §1

[27] = target: CaHse1
Summary of the method: as §1

[28] = target: CaLsb1
Summary of the method: as §1

[29] = target: CaLsb4
Summary of the method: as §1

[30] = target: CaMyo5
Summary of the method: as §1

[31] = target: CaNbp2
Summary of the method: as §1

[32] = target: CaRvs167
Summary of the method: as §1

[33] = target: CaRvs167-3
Summary of the method: as §1

[34] = target: CaSho1
Summary of the method: as §1

[35] = target: CaSla1-D1-D2
Summary of the method: as §1

[36] = target: CaSla1-D3
Summary of the method: as §1

[37] = target: ScAbp1
Summary of the method: as §1

[38] = target: ScBbc1
Summary of the method: as §1

[39] = target: ScBem1-D1
Summary of the method: as §1

[40] = target: ScBzz1-D1
Summary of the method: as §1

[41] = target: ScBzz1-D2
Summary of the method: as §1

[42] = target: ScCyk3
Summary of the method: as §1

[43] = target: ScFus1
Summary of the method: as §1

[44] = target: ScHof1
Summary of the method: as §1

[45] = target: ScHse1
Summary of the method: as §1

[46] = target: ScLsb1
Summary of the method: as §1

[47] = target: ScLsb2
Summary of the method: as §1

[48] = target: ScLsb3
Summary of the method: as §1

[49] = target: ScLsb4
Summary of the method: as §1

[50] = target: ScMyo3
Summary of the method: as §1

[51] = target: ScMyo5
Summary of the method: as §1

[52] = target: ScNbp2
Summary of the method: as §1

[53] = target: ScPex13
Summary of the method: as §1

[54] = target: ScRvs167
Summary of the method: as §1

[55] = target: ScSho1
Summary of the method: as §1

[56] = target: ScSla1-D1-D2
Summary of the method: as §1

[57] = target: ScSla1-D3
Summary of the method: as §1

[58] = target: SpAbp1-D1
Summary of the method: as §1

[59] = target: SpBbc1
Summary of the method: as §1

[60] = target: SpBzz1-D1
Summary of the method: as §1

[61] = target: SpBzz1-D2
Summary of the method: as §1

[62] = target: SpCyk3
Summary of the method: as §1

[63] = target: SpHof1
Summary of the method: as §1

[64] = target: SpHof1-2
Summary of the method: as §1

[65] = target: SpHof1-3
Summary of the method: as §1

[66] = target: SpHse1
Summary of the method: as §1

[67] = target: SpLsb1
Summary of the method: as §1

[68] = target: SpLsb4
Summary of the method: as §1

[69] = target: SpMyo1
Summary of the method: as §1

[70] = target: SpNbp2
Summary of the method: as §1

[71] = target: SpPex13
Summary of the method: as §1

[72] = target: SpRvs167
Summary of the method: as §1

[73] = target: SpSla1-D1-D2
Summary of the method: as §1

[74] = target: SpSla1-D3
Summary of the method: as §1

In the case of RFKRHRLEFPFNESE, the “SPOT peptide array binding signal intensity” value [1] is reported as 154, the “SPOT peptide array binding signal intensity” value [2] is reported as 38.5 and the “SPOT peptide array binding signal intensity” value [3] is reported as 120. For the same binder, the “SPOT peptide array binding signal intensity” value [4] was 58, the “SPOT peptide array binding signal intensity” value [5] was 71 and the “SPOT peptide array binding signal intensity” value [6] was at most 0. For the same binder, the “SPOT peptide array binding signal intensity” value [7] was 378, the “SPOT peptide array binding signal intensity” value [8] was 28 and the “SPOT peptide array binding signal intensity” value [9] was 929. The “SPOT peptide array binding signal intensity” value [10] was 1.5, the “SPOT peptide array binding signal intensity” value [11] was 78 and the “SPOT peptide array binding signal intensity” value [12] was 0.75. For the same binder, the “SPOT peptide array binding signal intensity” value [13] was 37, the “SPOT peptide array binding signal intensity” value [14] was 5.33 and the “SPOT peptide array binding signal intensity” value [15] was 46. The “SPOT peptide array binding signal intensity” value [16] was 98, the “SPOT peptide array binding signal intensity” value [17] was 8 and the “SPOT peptide array binding signal intensity” value [18] was 759. The “SPOT peptide array binding signal intensity” value [19] was 598, the “SPOT peptide array binding signal intensity” value [20] was 107 and the “SPOT peptide array binding signal intensity” value [21] was 164. For the same binder, the “SPOT peptide array binding signal intensity” value [22] was 34.5, the “SPOT peptide array binding signal intensity” value [23] was 34.8 and the “SPOT peptide array binding signal intensity” value [24] was 3. For the same binder, the “SPOT peptide array binding signal intensity” value [25] was 608, the “SPOT peptide array binding signal intensity” value [26] was 1.5 and the “SPOT peptide array binding signal intensity” value [27] was 16. For the same binder, the “SPOT peptide array binding signal intensity” value [28] was at most 0, the “SPOT peptide array binding signal intensity” value [29] was 31 and the “SPOT peptide array binding signal intensity” value [30] was 13.2. For the same binder, the “SPOT peptide array binding signal intensity” value [31] was 342, the “SPOT peptide array binding signal intensity” value [32] was 25.7 and the “SPOT peptide array binding signal intensity” value [33] was 211. The “SPOT peptide array binding signal intensity” value [34] was 939, the “SPOT peptide array binding signal intensity” value [35] was 7 and the “SPOT peptide array binding signal intensity” value [36] was 4. The “SPOT peptide array binding signal intensity” value [37] was 236, the “SPOT peptide array binding signal intensity” value [38] was 11.5 and the “SPOT peptide array binding signal intensity” value [39] was 52. For the same binder, the “SPOT peptide array binding signal intensity” value [40] was 12, the “SPOT peptide array binding signal intensity” value [41] was 1 and the “SPOT peptide array binding signal intensity” value [42] was 112. For the same binder, the “SPOT peptide array binding signal intensity” value [43] was 286, the “SPOT peptide array binding signal intensity” value [44] was 5.25 and the “SPOT peptide array binding signal intensity” value [45] was 1570. For the same binder, the “SPOT peptide array binding signal intensity” value [46] was 36.2, the “SPOT peptide array binding signal intensity” value [47] was 3 and the “SPOT peptide array binding signal intensity” value [48] was 80. The “SPOT peptide array binding signal intensity” value [49] was at most 0, the “SPOT peptide array binding signal intensity” value [50] was at most 0 and the “SPOT peptide array binding signal intensity” value [51] was 3.5. The “SPOT peptide array binding signal intensity” value [52] was 154, the “SPOT peptide array binding signal intensity” value [53] was at most 0 and the “SPOT peptide array binding signal intensity” value [54] was 25.3. For the same binder, the “SPOT peptide array binding signal intensity” value [55] was 756, the “SPOT peptide array binding signal intensity” value [56] was 358 and the “SPOT peptide array binding signal intensity” value [57] was 11.8. The “SPOT peptide array binding signal intensity” value [58] was 419, the “SPOT peptide array binding signal intensity” value [59] was 2.5 and the “SPOT peptide array binding signal intensity” value [60] was 127. The “SPOT peptide array binding signal intensity” value [61] was at most 0, the “SPOT peptide array binding signal intensity” value [62] was at most 0 and the “SPOT peptide array binding signal intensity” value [63] was 68.2. The “SPOT peptide array binding signal intensity” value [64] was 12.2, the “SPOT peptide array binding signal intensity” value [65] was 348 and the “SPOT peptide array binding signal intensity” value [66] was 640. The “SPOT peptide array binding signal intensity” value [67] was 10.8, the “SPOT peptide array binding signal intensity” value [68] was 30.5 and the “SPOT peptide array binding signal intensity” value [69] was 0.5. The “SPOT peptide array binding signal intensity” value [70] was 298, the “SPOT peptide array binding signal intensity” value [71] was 15 and the “SPOT peptide array binding signal intensity” value [72] was 22.5. For the same binder, the “SPOT peptide array binding signal intensity” value [73] was at most 0 and the “SPOT peptide array binding signal intensity” value [74] was 26.
